Values joined by “and” are separate entries in the source; they are usually repeats but may differ in a detail not shown here. Equal values may be shown once. Inconclusive results are not listed. Active and inactive are the calls of the source. Unless noted, the call rests on the fitted dose curve; in most records, active means well fitted cell-killing curve with a large enough effect; inconclusive means small, poorly fitted or top-dose-only effect, or effect the other way; inactive means flat fitted curve, though single readings scatter.
Legend:
[1] = qHTS assay for cell viability of HEK293 cells (AID 743288); conditions: ATP luminescence (CellTiter-Glo), 18 h, stronger effect = lower value; further: on the % scale 0 is the no-effect control and ±100 the full control effect; nearly all actives have a fitted effect of over 50% in size
Outline: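 ATP luminescence (CellTiter-Glo) reports metabolically competent cell number after parental HEK293 cells, 2,000/well, were treated with DMSO-dissolved compounds for 18 h at 37 C; reagent incubation 30 min, room temperature.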

[2] = qHTS assay for cell viability of the p53RE-bla HCT-116 cell line (AID 743292); conditions: p53RE-bla HCT-116 viability, ATP luminescence, 16 h; series mostly up to 95 µM; further: on the % scale 0 is the no-effect control and ±100 the full control effect; nearly all actives have a fitted effect of over 55% in size
Outline: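 Viability of compound-treated p53RE-bla HCT-116 cells is taken from ATP-dependent luciferase luminescence. Treatment lasts 16 h at 37 C after a 5 h settling period; detection follows 30 min at room temperature.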

[3] = biological target: Nuclear receptor subfamily 1 group I member 2 (Rattus norvegicus) (UniProt Q9R1A7); experiment: qHTS assay for small molecule activators of the rat pregnane X receptor (rPXR) signaling pathway (AID 651751; call rule not given here; further: 0% is about no effect); conditions: rPXR reporter cells, luciferase (One-Glo), 24 h
Sequence of Nuclear receptor subfamily 1 group I member 2 (Rattus norvegicus) (Q9R1A7 whole entry, looked up): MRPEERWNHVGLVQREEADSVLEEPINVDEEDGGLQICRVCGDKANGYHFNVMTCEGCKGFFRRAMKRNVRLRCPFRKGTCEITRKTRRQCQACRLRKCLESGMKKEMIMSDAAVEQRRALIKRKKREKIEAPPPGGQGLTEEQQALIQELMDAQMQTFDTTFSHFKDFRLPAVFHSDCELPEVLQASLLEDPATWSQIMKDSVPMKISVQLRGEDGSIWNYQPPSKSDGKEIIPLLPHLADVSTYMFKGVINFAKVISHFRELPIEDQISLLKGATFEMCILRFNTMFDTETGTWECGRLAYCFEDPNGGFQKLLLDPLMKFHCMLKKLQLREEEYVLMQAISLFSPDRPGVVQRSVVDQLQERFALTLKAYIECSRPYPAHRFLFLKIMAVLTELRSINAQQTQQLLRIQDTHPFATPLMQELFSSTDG

[4] = qHTS assay for small molecule activators of the human pregnane X receptor (PXR) signaling pathway (AID 720659; call rule not given here; further: 0% is about no effect); conditions: DPX-2 HepG2 CYP3A4-luciferase, 24 h; series mostly up to 92.3 µM

C=C(C)C(=O)OCCCCCCCCCC
inactive: max response [1] -5.31% | Potency [2] | max response [3] 3.26% | outcome [4]

COc1cccc2sc(N)nc12
inactive: max response [1] -3.84% | Potency [2] | max response [3] 8.89% | outcome [4]

CC(=O)Nc1cccc(N)c1
inactive: max response [1] 8.3% | Potency [2] | max response [3] -0.641% | outcome [4]

COc1cccc(N)c1
inactive: max response [1] -0.119% | Potency [2] | max response [3] 12.1% | outcome [4]

CCC(C)(C)OC
inactive: max response [1] -19.7% | Potency [2] | max response [3] -4.5% | outcome [4]

CCCCC(C=O)CC (centres undefined)
inactive: max response [1] -9.34% | Potency [2] | max response [3] -0.0559% | outcome [4]

C[C@@H]1O[C@@H](O[C@@H]2[C@@H](O)[C@H](OCCc3ccc(O)c(O)c3)O[C@H](CO[C@@H]3O[C@H](CO)[C@@H](O)[C@H](O)[C@H]3O)[C@H]2OC(=O)/C=C/c2ccc(O)c(O)c2)[C@H](O)[C@H](O)[C@H]1O
inactive: max response [1] -6.2% | Potency [2] | max response [3] 1.79% | outcome [4]

NCCCCCCN
inactive: max response [1] 10.3% | Potency [2] | max response [3] 2.77% | outcome [4]

Cc1cc(C)cc(O)c1
inactive: max response [1] -5.39% | Potency [2] | max response [3] -0.901% | outcome [4]

Nc1cc(Cl)c(N)c(Cl)c1
inactive: max response [1] 3.57% and -5.3% | Potency [2] | max response [3] -6.29% and -6.62% | outcome [4]

Oc1c(Cl)ccc(Cl)c1Cl
inactive: max response [1] 4.44% | Potency [2] | max response [3] 0.125% | outcome [4]

c1ccc2c(c1)ccc1ncccc12
inactive: max response [1] 0.663% | Potency [2] | max response [3] 10.2% | outcome [4]

O=C(O)/C=C/C(=O)O
inactive: max response [1] -0.445% | Potency [2] | max response [3] 2.11% | outcome [4]

CC(=O)c1cccc([N+](=O)[O-])c1
inactive: max response [1] -8.78% | Potency [2] | max response [3] -2.86% | outcome [4]

CNc1ccccc1
inactive: max response [1] -6.52% | Potency [2] | max response [3] 4.02% | outcome [4]

O=C(O)CCSSCCC(=O)O
inactive: max response [1] -9.15% | Potency [2] | max response [3] -1.84% | outcome [4]

Cc1ccc(C)c(O)c1
inactive: max response [1] 5.19% | Potency [2] | max response [3] 4.49% | outcome [4]

CCCCCO
inactive: max response [1] 0.87% | Potency [2] | max response [3] -1.89% | outcome [4]

Nc1ccccc1S(=O)(=O)O
inactive: max response [1] -1.86% | Potency [2] | max response [3] -0.431% | outcome [4]

C=CCOC(=O)CCCCCCCC
inactive: max response [1] -7.54% | Potency [2] | max response [3] -5.54% | outcome [4]

Cc1c(C(=O)O)cccc1[N+](=O)[O-]
inactive: max response [1] 6.06% | Potency [2] | max response [3] 0.0854% | outcome [4]

CCNc1ccccc1
inactive: max response [1] -1.34% | Potency [2] | max response [3] -2.55% | outcome [4]

CCC(O)C(C)(C)C (centres undefined)
inactive: max response [1] -6.59% | Potency [2] | max response [3] 7.53% | outcome [4]

Cc1cccc(C)c1O
inactive: max response [1] 0.15% | Potency [2] | max response [3] 2.68% | outcome [4]

N#Cc1ccccc1
inactive: max response [1] 7.56% | Potency [2] | max response [3] -4.02% | outcome [4]

CC(CCl)OC(C)CCl (centres undefined)
inactive: max response [1] -14.3% | Potency [2] | max response [3] 2.99% | outcome [4]

Cc1ccc(N(C)C)cc1
inactive: max response [1] -14.6% | Potency [2] | max response [3] 1.14% | outcome [4]

CCCCC(CC)COC(=O)CCCCC(=O)OCC(CC)CCCC (centres undefined)
inactive: max response [1] -4.22% and -9.58% | Potency [2] | max response [3] 3.13% and -1.3% | outcome [4]

ClC/C=C/CCl
inactive: max response [1] 4.84% | Potency [2] | max response [3] 5.09% | outcome [4]

C[C@@H]1CC2(OC[C@]3(C)O[C@H]23)O[C@H]2C[C@@]3(C)[C@@H]4CC[C@H]5C(C)(C)C(O[C@@H]6OC[C@@H](O)[C@H](O)[C@H]6O)CC[C@@]56C[C@@]46CC[C@]3(C)[C@@H]12 (some centres undefined)
inactive: max response [1] -22.4% | Potency [2] | max response [3] 2.43% | outcome [4]

Cc1ccc2oc(=O)ccc2c1
inactive: max response [1] 2.42% and -2.56% | Potency [2] | max response [3] 9.5% and 1.03% | outcome [4]

Cc1ccco1
inactive: max response [1] 3.18% | Potency [2] | max response [3] -0.023% | outcome [4]

CC(C)C(C)C
inactive: max response [1] 2.97% | Potency [2] | max response [3] 9.63% | outcome [4]

CCOc1cccc(N)c1
inactive: max response [1] 5.75% | Potency [2] | max response [3] -4.44% | outcome [4]

NC(=O)CCCCC(N)=O
inactive: max response [1] 10.2% | Potency [2] | max response [3] 1.18% | outcome [4]

CCCCCCCCN
inactive: max response [1] -5.63% | Potency [2] | max response [3] 0.0694% | outcome [4]

NC(=O)c1cccc([N+](=O)[O-])c1
inactive: max response [1] -1.82% | Potency [2] | max response [3] 6.83% | outcome [4]

CCOCCOCC
inactive: max response [1] 0.474% | Potency [2] | max response [3] -2.52% | outcome [4]

Cc1cccc2cccnc12
inactive: max response [1] -0.0071% | Potency [2] | max response [3] -0.272% | outcome [4]

Cc1ccc(C(=O)O)cc1
inactive: max response [1] -10.4% | Potency [2] | max response [3] 3.84% | outcome [4]

O=C(O)CNC(=O)c1ccc([N+](=O)[O-])cc1
inactive: max response [1] -4.53% | Potency [2] | max response [3] 1.39% | outcome [4]

CCCCC(CC)COCC1CO1 (centres undefined)
inactive: max response [1] 0.479% | Potency [2] | max response [3] 9.04% | outcome [4]

O=[N+]([O-])c1cccc(Cl)c1
inactive: max response [1] -0.245% | Potency [2] | max response [3] 0.107% | outcome [4]

NS(=O)(=O)O
inactive: max response [1] 3.9% | Potency [2] | max response [3] -5.24% | outcome [4]

O=C(O)c1ccc(C(=O)O)cc1
inactive: max response [1] 8.37% and 1.4% | Potency [2] | max response [3] -1.05% and -0.301% | outcome [4]

Cc1ccc2ncccc2c1
inactive: max response [1] -3.3% | Potency [2] | max response [3] 2.4% | outcome [4]

CC(=O)OCCC(C)C
inactive: max response [1] 3.44% | Potency [2] | max response [3] 8.07% | outcome [4]

Cc1ccccc1C(N)=O
inactive: max response [1] 10.1% | Potency [2] | max response [3] -3.36% | outcome [4]

O=Cc1ccccc1Cl
inactive: max response [1] -11.9% | Potency [2] | max response [3] -0.844% | outcome [4]

Cc1cc(C)cc(N)c1
inactive: max response [1] -3.25% | Potency [2] | max response [3] 9.8% | outcome [4]

CO[Si](CCCNCCC[Si](OC)(OC)OC)(OC)OC
inactive: max response [1] 5.64% | Potency [2] | max response [3] 4.59% | outcome [4]

O=C(O)CNC(=O)c1ccc(CO)o1
inactive: max response [1] -5.2% | Potency [2] | max response [3] -7.08% | outcome [4]

CCCCCCCCC
inactive: max response [1] 9.61% | Potency [2] | max response [3] 3.91% | outcome [4]

CC(=O)c1cc(C)oc1C
inactive: max response [1] -13.5% | Potency [2] | max response [3] 1.56% | outcome [4]

O=Nc1ccc(NO)cc1
inactive: max response [1] -9.92% | Potency [2] | max response [3] -3.74% | outcome [4]

COC(=O)CCCC(=O)OC
inactive: max response [1] -4.02% | Potency [2] | max response [3] 1.21% | outcome [4]

O=C(O)c1cccc(Cl)c1Cl
inactive: max response [1] 6.72% | Potency [2] | max response [3] -3.88% | outcome [4]

CC(C)c1ccccc1
inactive: max response [1] -0.678% | Potency [2] | max response [3] -5.7% | outcome [4]

Cc1ccc(Br)cc1
inactive: max response [1] -7.93% | Potency [2] | max response [3] 10.2% | outcome [4]

C=CC(=O)NC(C)C
inactive: max response [1] -0.14% | Potency [2] | max response [3] 3.94% | outcome [4]

O=[N+]([O-])c1ccc(NCCO)c(OCCO)c1
inactive: max response [1] -2.57% | Potency [2] | max response [3] -2.89% | outcome [4]

O=C1OC(=O)c2c(Br)c(Br)c(Br)c(Br)c21
inactive: max response [1] 2.2% and -6.24% | Potency [2] | max response [3] -2.83% and 0.309% | outcome [4]

O=[N+]([O-])c1cc(C(F)(F)F)ccc1Cl
inactive: max response [1] -0.584% | Potency [2] | max response [3] 0.829% | outcome [4]

CC(C)N(C)C
inactive: max response [1] 6.47% | Potency [2] | max response [3] -2.95% | outcome [4]

CC(N)CN (centres undefined)
inactive: max response [1] -8.09% | Potency [2] | max response [3] 5.77% | outcome [4]

O=C(O)c1cc(Cl)cc(Cl)c1
inactive: max response [1] 9.31% | Potency [2] | max response [3] -3.46% | outcome [4]

C=CCCC
inactive: max response [1] -5.1% | Potency [2] | max response [3] 2.44% | outcome [4]

O=C1C=CCCC1
inactive: max response [1] -6.57% | Potency [2] | max response [3] 0.149% | outcome [4]

CC1(N)CCC(C(C)(C)N)CC1 (centres undefined)
inactive: max response [1] 3.33% | Potency [2] | max response [3] 1.15% | outcome [4]

C1COC1
inactive: max response [1] 7.71% | Potency [2] | max response [3] -0.345% | outcome [4]

Cc1cccc2sc(N)nc12
inactive: max response [1] 2.69% | Potency [2] | max response [3] 7.23% | outcome [4]

CCCCOCCOCCOCCCC
inactive: max response [1] 3.02% | Potency [2] | max response [3] -1.56% | outcome [4]

CCCCCCC(=O)O
inactive: max response [1] -7.36% | Potency [2] | max response [3] -2.97% | outcome [4]

Nc1cccc(O)c1
inactive: max response [1] 2.15% | Potency [2] | max response [3] -3.29% | outcome [4]

CC(=O)c1ccccn1
inactive: max response [1] -9.54% | Potency [2] | max response [3] 2.33% | outcome [4]

CC(C=O)Cc1ccc(C(C)(C)C)cc1 (centres undefined)
inactive: max response [1] 9% and 0.62% | Potency [2] | max response [3] 2.84% and 3.47% | outcome [4]

From PubChem BioAssay (NCATS)
